# Most compounds without a hit are left out; they make up all but 4.1% or so of the library.
# NR3A LBD binder: binders of NR3A ligand-binding domain, primary screen, biophysical, differential scanning fluorimetry, uHTS; AID 1259313, 2017; hit rate 2.5% among 340,000; Tm shift relative to glycine control, % at 25 µM; NR3A LBD differential scanning fluorimetry, Tm shift; 0% = protein alone, 100% = glycine-bound protein;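 active means melting temperature shift of at least 10% of the positive control shift, at one fixed dose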
# p-CIP stab down: p/CIP-EGFP fusion destabilizers, primary screen, fluorescence, F442A cells. Q05BA5. 16 h. decrease of EGFP signal, % at 10 µM. hit rate 0.01% among 290,000;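 active means EGFP signal decrease of at least 30% at 10 µM or well 3 SD below plate mean, unless failing retest; inactive means the rest, including hits failing retest or dose response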
# FAS TE block: FAS thioesterase domain inhibitors, primary screen, biochemical, fluorescence intensity, uHTS | recombinant FAS-TE, OMFH fluorogenic substrate, fluorescence endpoint | inhibition, % at 15 µM | hit rate 0.67% among 360,000 | AID 602261, 2012;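 active means compounds whose normalised, plate-corrected inhibition of enzyme fluorescence in the single-dose primary screen is 50% or more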;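 further: 0% = DMSO with enzyme and 100% = substrate without enzyme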
# MPTP block: mitochondrial permeability transition pore inhibitors, primary screen, biochemical, isolated mouse mitochondria, absorbance | Ca2+ swelling absorbance, 30 min | inhibition, % at 10 µM | hit rate 1.4% among 360,000;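 active means inhibition of 50% or more, scaled per plate between neutral and stimulator controls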;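 further: 0% = DMSO wells given calcium and 100% = 1 mM EGTA wells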
# MIN6 prolif: inducers of MIN6 beta-cell proliferation, primary screen, ATP luminescence, uHTS; MIN6 cells proliferation, ATPlite luminescence, 48 h; cells starved in 0.2% serum; 100% = growth in 10% serum; proliferation, % at 10 µM; hit rate 0.29% among 330,000; AID 2380, 2010;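 active means compounds whose signal lies at least 3.5 SD above the mean of all wells on their plate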;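 further: 0% = DMSO-treated cells in low-serum medium and 100% = 10% serum control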
# An asterisk follows results filed as active; / = no result given.
SMILES,NR3A LBD binder,p-CIP stab down,FAS TE block,MPTP block,MIN6 prolif
Oc1ccc(/C=N/Nc2nc(-c3ccc(Cl)cc3)cc(C(F)(F)F)n2)cc1,31.6*,-4.8,37.4,7.2,-5.9
Cc1ccccc1-c1nc(-c2ccc(NC(=O)c3ccc(Br)o3)cc2)no1,28.9*,-16.7,30.7,4.1,-4.0
COc1cccc(NC(=O)/C=C/c2ccccc2[N+](=O)[O-])c1,26.8*,-13.5,8.1,2.0,0.0
CC(=O)Nc1sc(N/N=C/c2ccccc2)nc1-c1ccc(C)cc1,11.2*,-6.9,4.1,0.7,-0.9
O=C(CSCc1ccc(Br)cc1)N=Nc1c(O)[nH]c2ccccc12,-30.4,-17.5,5.4,5.1,8.7*
O=[N+]([O-])c1cc(Cl)ccc1NCCNc1ncc(C(F)(F)F)cc1Cl,14.3*,-9.9,24.3,0.9,-3.4
Cc1ccc(CNS(=O)(=O)c2ccc(C(F)(F)F)cc2)n1C,-0.2,-6.2,2.3,1.8,0.0
NC(=O)c1ccccc1NC(=O)Nc1cccc(Cl)c1,28.1*,3.7,-3.8,0.1,2.5
S=C(Nc1ccc2cn[nH]c2c1)Nc1ccc(Cl)cc1Cl,12.6*,19.1,-15.7,-2.0,-1.7
CCN(C(=O)COC(=O)CSc1ccc(C(N)=O)cc1[N+](=O)[O-])C1CCCCC1,1.9,6.4,6.0,-0.4,-0.1
COc1ccc(OCC(=O)Nc2nc3ccc(NC(C)=O)cc3s2)cc1,14.1*,-5.5,-2.6,-1.5,1.7
O=C(O)C1=C[C@@H](O)[C@@H](O)[C@H](O)C1,5.9,/,-2.6,-0.8,/
COC(=O)c1ccc(NC(=O)Nc2ccccc2C)cc1,0.8,-3.0,-0.3,-0.2,-3.5
O=C(Nc1cc(C(F)(F)F)ccc1Cl)c1ccc(NC(=O)C(F)(F)F)cc1,28.5*,1.5,13.9,7.2,0.0
CC(C)[C@@H](CO)N(C)S(=O)(=O)c1ccccc1Br,11.3*,/,-9.9,0.3,/
O=C(OCc1nc2ccccc2s1)c1ccccc1O,0.6,-1.1,11.3,-0.2,0.5
COc1ccc(Nc2nc(=O)c3cc([N+](=O)[O-])ccc3s2)cc1,13.5*,-7.7,6.1,2.5,/
CC(C)OC(=O)c1cccnc1N1CCN(c2cccc(Cl)c2)CC1,3.7,-14.0,17.2,2.5,-2.9
CCOC(=O)c1c(C)n(C)c2cc(Br)c(OC)cc12,10.8*,-8.8,6.8,0.3,3.9
CCCCCSc1nc(N2CCOCC2)c2c(c1C#N)CC(C)(C)OC2,23.2*,-3.6,21.9,14.3,-3.6
COc1ccc(NC(=O)CN(C)C(=O)/C=C/c2cn(-c3ccccc3)nc2-c2ccc(F)cc2)cc1,10.4*,/,18.7,-1.1,-7.2
COc1ccc(-c2csc(N3C(=O)CNC3=S)n2)cc1,1.1,2.0,-5.0,1.1,/
O=C(NCc1cccc(OC(F)(F)F)c1)c1cccc2c1C(=O)c1ccc(-c3ccc(F)cc3OCc3ccccc3)cc1S2(=O)=O,0.7,/,30.5,1.4,-4.5
N#C/C(=C/c1ccc(CNC(=O)C(=O)Nc2cc(Cl)cc(Cl)c2)o1)C(=O)NCc1cccnc1,11.7*,4.8,-2.1,-0.4,0.0
O=C(/C=C/c1cccc(Cl)c1)Nc1ncccn1,-2.9,1.9,-11.9,-1.0,0.0
SMILES,NR3A LBD binder,p-CIP stab down,FAS TE block,MPTP block,MIN6 prolif
Brc1ccc(-c2noc(C3CCCCC3)n2)cc1,14.3*,5.4,17.2,0.1,3.0
CC(C)C(=O)NC(=S)Nc1ccccc1C(F)(F)F,0.2,-6.3,-1.8,4.2,1.1
CN(CC(=O)Nc1ccc(Cl)c(C(F)(F)F)c1)C(=O)COc1cccc2cccnc12,/,/,7.7,1.8,/
CC1(C(=O)NS(=O)(=O)c2ccc(C#N)cc2)CCN1C(=O)Cc1ccc(-c2ccccc2)cc1 (stereo unspecified),/,/,15.8,0.0,/
CCOC(=O)C1(C)CCN1C(=O)c1ccc(Cl)nc1 (stereo unspecified),/,/,-4.8,-1.3,/
Cc1nnc(SCc2cc([N+](=O)[O-])cc3c2OCOC3)n(N)c1=O,0.3,-5.5,4.8,-0.5,-3.0
O=C(c1ccc(F)c(S(=O)(=O)N2CCOCC2)c1)N1CCc2ccccc21,0.2,-0.8,-2.2,-1.3,-5.3
CC(=O)Nc1ccc(C=NNc2ccc([N+](=O)[O-])cn2)cc1,24.2*,/,8.0,1.5,/
CN(Cc1ccc(F)cc1)C(=O)c1ccc(NS(=O)(=O)c2ccccc2)cc1,12.8*,/,0.5,-1.7,-2.5
COc1ccccc1NC(=O)c1ccc(NC(=O)c2cc3c(s2)CCC3)cc1,30.4*,-5.8,33.6,2.5,0.0
CCCCCCn1c(O)c(/C=C2\C=NN=C2c2ccccc2)sc1=S,35.2*,-15.6,-27.6,43.6,-5.2
O=C(c1ccc(S(=O)(=O)Cc2ccccc2F)c([N+](=O)[O-])c1)N1CCCCCC1,-4.0,-4.4,6.6,0.9,-1.5
O=C(NC(Cc1c[nH]c2ccccc12)C(=O)N/N=C/c1ccc(Cl)cc1)c1cccs1 (stereo unspecified),19.5*,-19.1,21.5,0.5,-4.7
COc1cccc2[nH]c3c(N4CCCCC4)ncnc3c12,-0.8,4.0,-3.6,-1.8,0.4
O=C(CSc1ccc(F)cc1)NC12CC3CC(CC(C3)C1)C2,0.4,3.1,8.4,1.0,-2.0
CC(=O)Nc1ccc(S(=O)(=O)N2CN(c3ccc(C)cc3)c3nc4ccccc4nc32)cc1,16.0*,-4.0,9.5,2.5,-6.5
COCCN1C(=O)C(CC(=O)Nc2ccc(C(=O)O)cc2)SC1=Nc1ccccc1 (stereo unspecified),3.1,5.9,-6.3,-3.5,-2.4
O=C(NC1CCCCC1)C(c1ccc(C(F)(F)F)cc1)n1c(=O)c(-c2cc3ccccc3[nH]2)nc2ccccc21 (stereo unspecified),/,/,/,2.6,/
COc1ccc(S(=O)(=O)N(C)C[C@@H]2OCc3cnnn3CCCC(=O)N([C@@H](C)CO)C[C@H]2C)cc1,/,/,-9.2,-0.9,/
Cc1ccc(NC2Sc3ccccc3NC2=O)cc1 (stereo unspecified),12.8*,-10.7,6.0,-4.9,-6.5
Cc1nc(NC(=O)C(C)(C)C)sc1-c1csc(N)n1,/,/,-8.4,-0.4,/
Cc1nn(-c2ccccc2)c(Cl)c1/C=N/NS(=O)(=O)c1ccc(Br)cc1,16.8*,-6.6,20.5,40.6,0.0
O=C(Nc1ccc(S(=O)(=O)N2CCCCC2)cc1)c1ccncc1,2.1,-13.3,-15.9,14.8,-0.6
CC(C)Cn1c(SCC(=O)N2CCc3ccccc3C2)nc2cc(Cl)ccc2c1=O,14.1*,-6.7,12.4,16.5,-4.6
COc1ccc(/C(N)=N/OC(=O)c2ccc(Br)o2)cc1,13.8*,3.2,1.7,-0.8,0.8

# Screening results (PubChem BioAssay)
